Hits are enriched below; roughly 0.96% of the tested compounds scored in any of these assays.
DAGLB inhibitor – DAGLB lipase inhibitors, primary screen, biochemical, fluorescence, HTS; Diacylglycerol lipase-beta (Homo sapiens), Q8NCG7; HEK293T DAGLB membrane lysate, EnzChek fluorogenic substrate; inhibition, % at 5.17 µM; 340,000 compounds, 0.059% hits; AID 504411, 2011; in the data active means inhibition above about 34%;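 further: 0% = enzyme with vehicle and 100% = wells lacking enzyme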
MIN6 prolif-1 – inducers of MIN6 beta-cell proliferation, primary screen, ATP luminescence, uHTS. MIN6 cells proliferation, ATPlite luminescence, 48 h; cells starved in 0.2% serum; 100% = growth in 10% serum. proliferation, % at 10 µM. 330,000 compounds, 0.29% hits. AID 2380, 2010;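 active means compounds whose signal lies at least 3.5 SD above the mean of all wells on their plate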;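 further: 0% = DMSO-treated cells in low-serum medium and 100% = 10% serum control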
HDAC3 inh – HDAC3 deacetylase inhibitors, primary screen, biochemical, fluorescence, cell-free homogeneous. Histone deacetylase 3 (Homo sapiens), O15379. recombinant HDAC3, fluorogenic peptide/trypsin coupled. inhibition, % at 8.3 µM. 320,000 compounds, 0.15% hits; in the data active means inhibition above about 26%, passing the limit was not always enough; inconclusive means no clear call, values can overlap the other calls
Rtt109 Vps75 – inhibitors of C. albicans Rtt109/Vps75 HAT, primary screen, biochemical, ThioGlo CoA-SH fluorescence, plate reader | 330,000 compounds, 0.16% hits | inhibition, % at 34.9 µM | purified Rtt109/Vps75, 4 h | Histone acetyltransferase RTT109 (Candida albicans (strain SC5314 / ATCC MYA-2876)), …;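 active means inhibition of at least 50% in every replicate; inconclusive means best replicate reaches 50% inhibition but some replicates fall short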
Target sequence (Q5AAJ8 whole entry, looked up): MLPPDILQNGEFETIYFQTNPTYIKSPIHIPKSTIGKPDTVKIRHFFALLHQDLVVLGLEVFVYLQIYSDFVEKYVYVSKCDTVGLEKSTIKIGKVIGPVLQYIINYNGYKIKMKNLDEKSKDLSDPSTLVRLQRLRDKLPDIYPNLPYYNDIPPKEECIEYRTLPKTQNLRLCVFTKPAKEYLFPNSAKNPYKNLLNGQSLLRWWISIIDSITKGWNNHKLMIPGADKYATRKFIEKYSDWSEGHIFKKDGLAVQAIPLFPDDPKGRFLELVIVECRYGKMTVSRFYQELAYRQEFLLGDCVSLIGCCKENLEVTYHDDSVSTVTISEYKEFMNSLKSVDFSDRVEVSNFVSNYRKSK
V-ATPase pH – regulators of yeast V-ATPase proton pumping, primary screen, pHLuorin cytosolic pH fluorescence. response, % at 10 µM. S. cerevisiae. AID 504577, 2011. 350,000 compounds, 0.37% hits; in the data active means response mostly above about 7.3%, no sharp cut-off; inactive means mostly below about 5.4%; further: actives read high
MIN6 prolif-2 – inducers of beta-cell proliferation in MIN6, confirmation, MIN6 cells, mouse; shares compounds with MIN6 prolif-1; ATPlite luminescence, 48 h; cells kept in 0.2% serum; scaled between 0.2% and 10% serum; proliferation increase, % at 50 µM; 920 tested, under 10 active;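 active means proliferation increase above 40% at any of the four tested concentrations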
Starred values were filed as active, the others as inactive; ? = inconclusive; · = no result shown.

SMILES | DAGLB inhibitor | MIN6 prolif-1 | HDAC3 inh | Rtt109 Vps75 | V-ATPase pH | MIN6 prolif-2
CC1=C(C(=O)NCc2ccccc2)C(c2cccs2)n2ncnc2N1 (stereo not given) | 0.3 | 0.2 | -1.9 | 16.8 | -3.5 | ·
COC(=O)CCC(=O)Nc1nccs1 | -4.2 | -1.7 | -4.0 | 5.1 | -1.6 | ·
COc1ccccc1NC(=O)CSc1c2c(nc3ccccc13)CCC2 | -3.3 | 8.4* | 2.1 | -11.4 | -1.1 | -6.3
O=C(Cc1ccccc1)c1ccc(O)cc1O | -1.4 | · | · | 1.5 | 3.2 | ·
COCc1cc(C)nc(SCC[N+](C)(C)CC(=O)Nc2cccc(C)c2)c1C#N | -1.6 | -2.0 | -2.1 | 6.8 | -2.3 | ·
Cc1ccc(OCc2cc(C(=O)NCC3COCCO3)no2)cc1C (stereo not given) | -0.2 | 1.2 | 1.8 | -0.3 | -2.3 | ·
CN(C)/C=C/C(=O)c1cccc(Oc2ncccn2)c1 | -1.1 | -1.7 | 6.5 | 6.5 | 3.0 | ·
O=C(c1ccc2c3c(cccc13)CC2)N1CCOCC1 | -1.2 | 5.3* | 10.4 | -3.0 | 4.5 | 1.1
COc1ccc(N(CC(=O)Nc2cccc(C)c2)S(=O)(=O)c2c(C)n[nH]c2C)cc1 | -0.6 | -4.2 | 0.0 | 4.0 | 1.6 | ·
COc1ccccc1OC1OC2COC(c3ccco3)OC2C(O)C1NC(C)=O (stereo not given) | -0.6 | -2.4 | -1.0 | -9.7 | 4.1 | ·
CCOC(=O)c1c(S(=O)(=O)NCCc2ccccc2)c(C)n(C)c1C | 0.4 | 11.7* | -10.1 | 1.9 | -0.3 | -5.2
COc1ccc(NC(=S)N/N=C2\CC(C)(C)Oc3ccc(O)cc32)cc1 | -0.3 | 0.0 | 5.0 | · | -2.6 | ·
Cc1cc2nc(-c3ccncc3)cc(C(F)(F)F)n2n1 | -1.1 | 9.3* | 3.5 | -3.4 | 0.4 | 3.7
CCOC(=O)c1c(S(=O)(=O)NCC(=O)Nc2ccc(OC)cc2)c(C)n(C)c1C | -1.5 | 12.8* | 4.6 | -5.6 | -4.7 | -2.4
Cc1cc(NC(=O)CSc2c3c(nc4ccccc24)CCC3)no1 | -4.5 | 16.1* | 6.2 | -8.8 | 3.2 | -6.1
O=C(c1ccco1)N1CCCC(c2nc3c(nnn3Cc3c(Cl)cccc3Cl)c(=O)[nH]2)C1 (stereo not given) | 3.4 | 8.4* | -5.0 | 11.9 | 3.3 | -5.8
CCN(CC)C(=O)[C@]1(c2ccccc2)C[C@@H]1CN | · | 12.2* | -4.5 | · | · | 0.7
CC(C)OP(=O)(c1ccc(N(C)C)cc1)C(O)c1ccc(Br)cc1 (stereo not given) | 2.0 | 9.0* | -0.1 | 1.1 | 1.2 | -1.0
C/C(=N\NC(=O)C1CC1)c1ccccc1O | 0.4 | 11.3* | 1.6 | 4.8 | -3.5 | -2.5
CC[N+](C)(C)CC/C=C1/c2ccccc2Sc2ccc(Cl)cc21 | · | -0.7 | -3.2 | · | -2.1 | ·
CSc1ccccc1NC(=O)CN(Cc1ccccc1)S(C)(=O)=O | -3.1 | 4.4 | -8.6 | 0.4 | 0.4 | ·
Cc1ccc(/C=C/C(=O)c2ccc([N+](=O)[O-])o2)cc1 | · | -6.9 | 3.7 | · | · | ·
CCOC(=O)/C(=N\Nc1ccc(Cl)cc1)c1csc(Nc2ccccc2)n1 | -4.8 | -3.1 | 4.7 | -1.7 | 0.0 | ·
CS(=O)(=O)NCCNc1ccc(Cl)cc1[N+](=O)[O-] | 4.0 | 7.7* | 2.6 | 1.2 | -1.3 | -0.8
COc1cc(SC)ccc1C(=O)Nc1ccc(OCC(=O)N2CCOCC2)cc1 | -0.9 | -3.9 | · | 3.9 | -4.9 | ·
SMILES | DAGLB inhibitor | MIN6 prolif-1 | HDAC3 inh | Rtt109 Vps75 | V-ATPase pH | MIN6 prolif-2
COC(=O)[C@]1(Cc2ccccc2)N[C@H](c2ccc(-c3cc(C(C)=O)cs3)cc2)[C@@H]2C(=O)N(C)C(=O)[C@@H]21 | -7.1 | -6.2 | 4.2 | 8.2 | 3.7 | ·
Cc1ccccc1OCC(=O)Nn1c(COc2ccccc2)nc2ccccc2c1=O | -1.4 | 0.2 | 8.2 | 13.8 | -2.3 | ·
COc1cc(NS(=O)(=O)c2ccc(NC(=S)NC(=O)C3CCCC3)cc2)nc(OC)n1 | 3.9 | -2.3 | 3.1 | 9.1 | 3.1 | ·
Cc1cc([N+](=O)[O-])ccc1NC(=O)c1csc(C)c1C | -1.1 | -2.0 | 4.7 | -7.3 | -0.6 | ·
COc1ccccc1COn1c(=O)c(-c2ccco2)[n+]([O-])c2ccccc21 | -5.1 | 0.9 | 4.6 | -18.9 | 2.3 | ·
C/C(=N/Nc1ncc(C(F)(F)F)cc1Cl)c1ccncc1 | · | 7.8* | 3.2 | -3.0 | 3.7 | -2.6
Cc1ccc(-n2nc(C(=O)O)cc2-c2ccccc2Cl)cc1 | -0.1 | -0.5 | -4.3 | -4.2 | -1.2 | ·
COc1ccc(C2=Nn3c(nnc3-c3ccncc3)SC2)cc1 | 0.3 | 13.5* | -1.6 | 16.9 | 0.6 | 3.7
Cc1ccc(OCCNC(=O)CNC(=O)c2ccc(C)cc2)cc1 | -1.5 | 3.6 | -0.8 | -0.3 | -0.6 | ·
COc1ccc(NC(=O)C2C3C=CC4(O3)C2C(=O)N(CCN2CCCCC2)C4C(=O)NC2CCCC(C)C2C)cc1 (stereo not given) | -0.6 | 0.0 | -2.0 | -2.6 | -0.1 | ·
COc1ccccc1NC(=O)N1CCN(c2ccccc2F)CC1 | -2.1 | 7.3* | · | 0.8 | 1.3 | 0.5
CCCCNc1ccc(S(N)(=O)=O)cc1[N+](=O)[O-] | · | 6.0* | -1.4 | · | · | -2.8
CCS(=O)(=O)c1ccc(Sc2nncn2C)c([N+](=O)[O-])c1 | -0.5 | 7.7* | 3.2 | -11.9 | -0.7 | -6.1
CCOc1ccc(/C=N/n2c(SC)nnc2-c2ccccc2)cc1OCC | -1.9 | 8.2* | 7.3 | 19.8 | -3.1 | -5.3
Cc1[nH]n(-c2nc(-c3ccccc3)cc(=O)[nH]2)c(=O)c1CCO | -1.1 | 9.6* | 1.9 | 1.1 | -4.0 | -0.2
O=C(CNC(=O)c1ccc(Cl)cc1)c1ccc(Cl)cc1 | -5.6 | -1.9 | -2.6 | -5.1 | 2.2 | ·
CCOc1ccc2nc(SCC(=O)N3CCCCCC3)c(C#N)cc2c1 | -4.1 | 5.3* | 1.4 | -8.7 | 0.7 | -0.2
COC(=O)CCC(=O)OC1(C)C(=O)C2=CN(C3CCCC3)C(c3ccc(OC)cc3)=CC2=C(Br)C1=O (stereo not given) | 6.1 | -8.8 | 3.8 | 2.3 | 0.7 | ·
O=c1[nH]c2ccccc2c(O)c1-[n+]1ccccc1 | 2.5 | 2.2 | -3.4 | -0.5 | 4.0 | ·
Cc1ccc(S(=O)(=O)N(C)C)cc1NC(=O)COC(=O)c1n[nH]c(=O)c2ccccc12 | -1.1 | 11.5* | -2.1 | -3.2 | -2.4 | 0.9
COc1ccccc1NC(=O)CCCN1C(=O)C(c2ccccc2)Oc2cccnc21 (stereo not given) | -3.9 | 12.6* | 10.0 | -2.1 | -0.1 | -6.1
COc1ccccc1N(CC(O)CN1CCOCC1)S(=O)(=O)c1ccccc1 (stereo not given) | -1.1 | 19.4* | -1.0 | 5.1 | -5.4 | 0.0

Screens from PubChem BioAssay.
